# According to the supplement of paper PMC8728848:
# Shown is part of a subset that was picked to be rich in the strongest signals.
# B1: PfulAvr4 (Pseudocercospora fuligena) (protein)
# chain: HHHHHHDYKDDDDKTYVQDKTPAFVCPAADIKTTKCLGPKDCLYPSPKTCNGYIQCSPADDSYLTGIIHEMPCPSGLLWNDNKKWCDWPENTTCGLVKSAGATEVDATKQGPTPGKYHG
# How the values were obtained:
# Assay in all cases: glycan array binding signal (z-score within array); higher = stronger binding
# Conditions in all cases: glycan notation: IUPAC condensed, linker removed
# [1] = molecular target: Gal(b1-4)GlcNAc(b1-3)[GlcNAc(b1-6)]Gal(b1-4)GlcNAc
# Method in brief: (§1)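 Negative Z-scores can be read as non-binding. The Z-score is calculated within each array and then averaged across arrays of one protein sequence at different concentrations or buffers and across linkers. Arrays, 3228 in all, were curated from the Consortium for Functional Glycomics database and kept only where the protein sequence was available.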
# Gal(b1-6)Gal = molecular target: Gal(b1-6)Gal
# Method in brief: as §1
# Gal3S6S(b1-4)GlcNAc = molecular target: Gal3S6S(b1-4)GlcNAc
# Method in brief: as §1
# Gal6S(b1-4)GlcNAc = molecular target: Gal6S(b1-4)GlcNAc
# Method in brief: as §1
# [2] = molecular target: GalNAc(b1-4)GlcNAc(b1-3)GalNAc(b1-4)GlcNAc
# Method in brief: as §1
# [3] = molecular target: GalNAc3S(b1-4)[Fuc(a1-3)]GlcNAc
# Method in brief: as §1
# [4] = molecular target: GlcNAc(a1-3)Gal(b1-4)GlcNAc
# Method in brief: as §1
# [5] = molecular target: GlcNAc(a1-4)Gal(b1-4)GlcNAc(b1-3)Gal(b1-4)GlcNAc(b1-3)Gal(b1-4)GlcNAc
# Method in brief: as §1
# [6] = molecular target: GlcNAc(b1-2)[GlcNAc(b1-4)]Man(a1-3)[GlcNAc(b1-2)Man(a1-6)]Man(b1-4)GlcNAc(b1-4)GlcNAc
# Method in brief: as §1
# [7] = molecular target: GlcNAc(b1-3)Gal(b1-4)GlcNAc(b1-3)Gal(b1-4)GlcNAc(b1-2)[GlcNAc(b1-3)Gal(b1-4)GlcNAc(b1-3)Gal(b1-4)GlcNAc(b1-6)]Man(a1-6)[GlcNAc(b1-3)Gal(b1-4)GlcNAc(b1-3)Gal(b1-4)GlcNAc(b1-2)Man(a1-3)]Man(b1-4)GlcNAc(b1-4)[Fuc(a1-6)]GlcNAc
# Method in brief: as §1
# [8] = molecular target: GlcNAc(b1-3)Gal(b1-4)GlcNAc(b1-3)Gal(b1-4)GlcNAc(b1-3)Gal(b1-4)GlcNAc(b1-2)[GlcNAc(b1-3)Gal(b1-4)GlcNAc(b1-3)Gal(b1-4)GlcNAc(b1-3)Gal(b1-4)GlcNAc(b1-6)]Man(a1-6)[GlcNAc(b1-3)Gal(b1-4)GlcNAc(b1-3)Gal(b1-4)GlcNAc(b1-3)Gal(b1-4)GlcNAc(b1-2)Man(a1-3)]Man(b1-4)GlcNAc(b1-4)[Fuc(a1-6)]GlcNAc
# Method in brief: as §1
# GlcNAc(b1-3)Man = molecular target: GlcNAc(b1-3)Man
# Method in brief: as §1
# [9] = molecular target: GlcNAc(b1-3)[GlcNAc(b1-4)][GlcNAc(b1-6)]GlcNAc
# Method in brief: as §1
# [10] = molecular target: GlcNAc(b1-4)GlcNAc(b1-4)GlcNAc(b1-4)GlcNAc(b1-4)GlcNAc(b1-4)GlcNAc
# Method in brief: as §1
# Kdn(a2-3)Gal(b1-4)Glc = molecular target: Kdn(a2-3)Gal(b1-4)Glc
# Method in brief: as §1
# Kdn(a2-6)Gal(b1-4)GlcNAc = molecular target: Kdn(a2-6)Gal(b1-4)GlcNAc
# Method in brief: as §1
# [11] = molecular target: Man(a1-3)[Man(a1-6)]Man(a1-6)[Man(a1-2)Man(a1-3)]Man(b1-4)GlcNAc(b1-4)GlcNAc
# Method in brief: as §1
# [12] = molecular target: Man(a1-3)[Man(a1-6)]Man(a1-6)[Man(a1-3)]Man
# Method in brief: as §1
# [13] = molecular target: Man(a1-3)[Man(a1-6)]Man(a1-6)[Man(a1-3)]Man(b1-4)GlcNAc(b1-4)GlcNAc
# Method in brief: as §1
# [14] = molecular target: Man(a1-3)[Man(a1-6)]Man(b1-4)GlcNAc(b1-4)[Fuc(a1-6)]GlcNAc
# Method in brief: as §1
# Man(a1-6)Man = molecular target: Man(a1-6)Man
# Method in brief: as §1
# [15] = molecular target: Neu5Ac(a2-3)Gal(b1-3)GlcNAc(b1-2)Man(a1-3)[Neu5Ac(a2-3)Gal(b1-3)GlcNAc(b1-2)Man(a1-6)]Man(b1-4)GlcNAc(b1-4)GlcNAc
# Method in brief: as §1
# [16] = molecular target: Neu5Ac(a2-3)Gal(b1-3)GlcNAc(b1-6)GalNAc
# Method in brief: as §1
# [17] = molecular target: Neu5Ac(a2-3)[Neu5Ac(a2-6)]GalNAc
# Method in brief: as §1
# [18] = molecular target: Neu5Ac(a2-6)Gal(b1-4)GlcNAc(b1-2)Man(a1-3)[Gal(b1-4)GlcNAc(b1-2)Man(a1-6)]Man(b1-4)GlcNAc(b1-4)GlcNAc
# Method in brief: as §1
# [19] = molecular target: Neu5Ac(a2-6)Gal(b1-4)GlcNAc(b1-2)Man(a1-3)[Man(a1-6)]Man(b1-4)GlcNAc(b1-4)GlcNAc
# Method in brief: as §1
# [20] = molecular target: Neu5Ac(a2-8)Neu5Ac(a2-3)Gal(b1-4)Glc
# Method in brief: as §1
# [21] = molecular target: Neu5Ac(a2-8)Neu5Ac(a2-8)Neu5Ac(a2-3)[GalNAc(b1-4)]Gal(b1-4)Glc
# Method in brief: as §1
# [22] = molecular target: Neu5Gc(a2-3)Gal(b1-3)GlcNAc
# Method in brief: as §1
binder,measurement,setting,value
B1,glycan array binding signal (z-score),[1],1.21
same,glycan array binding signal (z-score),Gal(b1-6)Gal,-0.156
same,glycan array binding signal (z-score),Gal3S6S(b1-4)GlcNAc,0.034
same,glycan array binding signal (z-score),Gal6S(b1-4)GlcNAc,-0.128
same,glycan array binding signal (z-score),[2],-0.127
same,glycan array binding signal (z-score),[3],-0.134
same,glycan array binding signal (z-score),[4],-0.093
same,glycan array binding signal (z-score),[5],-0.059
same,glycan array binding signal (z-score),[6],-0.053
same,glycan array binding signal (z-score),[7],-0.049
same,glycan array binding signal (z-score),[8],-0.07
same,glycan array binding signal (z-score),GlcNAc(b1-3)Man,0.804
same,glycan array binding signal (z-score),[9],-0.124
same,glycan array binding signal (z-score),[10],23.3
same,glycan array binding signal (z-score),Kdn(a2-3)Gal(b1-4)Glc,0.189
same,glycan array binding signal (z-score),Kdn(a2-6)Gal(b1-4)GlcNAc,0.004
same,glycan array binding signal (z-score),[11],0.011
same,glycan array binding signal (z-score),[12],-0.076
same,glycan array binding signal (z-score),[13],-0.097
same,glycan array binding signal (z-score),[14],-0.095
same,glycan array binding signal (z-score),Man(a1-6)Man,-0.118
same,glycan array binding signal (z-score),[15],1.27
same,glycan array binding signal (z-score),[16],-0.082
same,glycan array binding signal (z-score),[17],-0.131
same,glycan array binding signal (z-score),[18],3.32
same,glycan array binding signal (z-score),[19],-0.088
same,glycan array binding signal (z-score),[20],-0.074
same,glycan array binding signal (z-score),[21],-0.132
same,glycan array binding signal (z-score),[22],-0.161
